The campaign covered roughly 320,000 compounds. About 500 (0.16%) were called active. Only a selection was taken, and actives are over-represented in it overall. Values without a mark were called inactive.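 How the source made its calls: active means inhibition above the mean of all tested compounds plus 3 SD, set per campaign (cut at about 14% in these data); inactive means the rest.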

The target of the experiment is Acyl-protein thioesterase 1 (Homo sapiens) (UniProt O75608). Kind of experiment: inhibition of human lysophospholipase 1 – biochemical, fluorescence polarization, FP-Rh probe ABPP, counter-screen for PME1 inhibitor project, primary screen (AID 2174).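 Further: inhibitors block serine hydrolase probe labeling of LYPLA1 so polarization falls; 0% = enzyme with DMSO and 100% = wells lacking LYPLA1.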 As to conditions: recombinant LYPLA1, FP-Rh probe fluorescence polarization; at 5.9 µM; stronger effect = higher value.
Acyl-protein thioesterase 1 (Homo sapiens), sequence (O75608 whole entry, looked up): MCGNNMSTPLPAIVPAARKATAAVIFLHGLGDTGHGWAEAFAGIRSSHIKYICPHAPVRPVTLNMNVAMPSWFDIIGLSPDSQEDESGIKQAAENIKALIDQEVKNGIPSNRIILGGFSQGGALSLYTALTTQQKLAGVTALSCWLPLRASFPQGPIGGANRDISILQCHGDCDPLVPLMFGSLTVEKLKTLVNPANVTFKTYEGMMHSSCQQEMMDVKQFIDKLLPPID
In the case of `CC(=O)N1C(C)c2ccccc2C(C)(C)CC12CCCCC2` (stereo not drawn), the inhibition was 0.06%.
Consider `CC(C)S(=O)(=O)c1csc(NC(=O)Nc2ccc(Cl)cc2)c1Cl`, for which the inhibition was -33.1%.
Turning to `COC(=O)c1ccc(SCc2ccccc2)nc1`, the inhibition was -1.56%.
Regarding `O=C(COc1ccc(Cl)cc1)N1CCN(S(=O)(=O)c2ccc(Cl)cc2)CC1`, the inhibition is -0.66%.
`COc1ccc2c(c1)[C@H]1[C@H](CO2)[C@H](c2ccccc2)[C@]2(C)C(=O)Nc3cc(F)c(F)cc3C(=O)N12`: the inhibition is -14.6%.
As for `COc1ccccc1C(=O)NC(CCSC)C(=O)N1CCN(C(C)=O)CC1` (stereo not drawn), the inhibition was -1.6%.
Then `CCn1c(CC(=O)Nc2ccc(C)cc2)nnc1SCC(=O)Nc1nc(C)cs1`, with -2.24%.
Regarding `COc1cc(OC)cc(C(=O)NNC(=O)CNC(=O)c2ccc(Br)o2)c1`, the inhibition is -3.43%.
As for `COc1ccc(NS(=O)(=O)c2cccc(C(=O)NCCc3ccc(S(N)(=O)=O)cc3)c2)cc1`, the inhibition was 0.92%.
Then `COc1cccc(NC(=S)NC(=O)c2c(Cl)c(C)nn2C)c1`, with -3.22%.
With `O=C(O)c1ccccc1NC(=S)NC(NC(=O)c1ccccc1[N+](=O)[O-])C(Cl)(Cl)Cl` (stereo not drawn), the inhibition was 2.28%.
As to `CN(C)c1ccc(N/C=C/C(=O)C(F)(F)F)cc1`, the inhibition is -5.36%.
On to `Cc1ccc2c(c1)N(S(=O)(=O)c1cc(-c3cc(C)no3)ccc1C)CCO2`, for which the inhibition was -4.6%.
For `CCOc1ccc(C(=O)NC(=S)Nc2ccc(N3CCOCC3)c(Cl)c2)cc1[N+](=O)[O-]`, the inhibition was 19.9% (active).
Regarding `Cc1cc2ccccn2c1C(=O)c1cccc(S(=O)(=O)N2CCOCC2)c1`, the inhibition is -1.9%.
Then `COc1ccc(C2CC(c3cccs3)Nc3nnnn32)cc1` (stereo not drawn), with 0.92%; and `COC(=O)c1ccc(CSc2ccc(S(=O)(=O)N3CCCCC3)cn2)cc1`, with -1.32%.
As to `O=c1[nH]n(-c2ccc([N+](=O)[O-])cc2)c(=O)c2ccccc12`, the inhibition was 22.9% (active).
In the case of `CCCc1ccc(OCC(O)CN2CCN(C(=O)OCC)CC2)cc1` (stereo not drawn), the inhibition was 2.73%.
Consider `O=C(c1ccc(-c2ccccc2)cc1)C1CCCN(C(=O)c2cncs2)C1` (stereo not drawn), for which the inhibition was 24% (active).
Then `CCCCn1c(N)c(N(CCC(C)C)C(=O)c2ccc(COc3ccccc3)o2)c(=O)[nH]c1=O`, with 2.38%.
Then `COc1cnn(-c2ccc([N+](=O)[O-])cc2)c(=O)c1Cl`, with 3.8%; and `CCN1C(=O)/C(=C2/Sc3ccccc3N2CCCS(=O)(=O)O)SC1=S`, with 14.2% (active).
For the compound `O=C(NCCCc1ccccc1)c1cc(COc2c(F)cccc2F)on1`, the inhibition was -0.18%.
For `CC/C(=N\NC(=O)c1c(C)nc2ccccn12)c1ccc(Cl)cc1`, the inhibition was -2.24%.
As to `CCCCCOc1ccc(/C=C/C(=O)NCCc2nc3ccccc3[nH]2)cc1OC`, the inhibition is -8.82%.
Regarding `Cc1ccccc1NC(=O)NC1(C(=O)N2CCCC2)CCCCC1`, the inhibition was 5.72%.
Take `CSc1c(SCc2ccccc2)cnn(Cc2ccccc2)c1=O`: the inhibition was 15% (active).
For `COc1cccc(/C=C/C(=O)OCC(=O)N2CCCc3ccccc32)c1`, the inhibition was -0.36%.
As to `CC1=C[C@H]2Cc3cc(C)cc(C)c3S(=O)(=O)[C@@H]2C=C1`, the inhibition was -3.78%.
Consider `O=C(COC(=O)CCOc1ccccc1)Nc1cc(S(=O)(=O)N2CCCCC2)ccc1Cl`, for which the inhibition is -5.97%.
For the compound `Cc1c(C(=O)NCCN2C(=O)S/C(=C\c3cccs3)C2=O)cccc1[N+](=O)[O-]`, the inhibition was -7.3%.
`COc1ccccc1C(CNC(=O)c1cccc(S(=O)(=O)Nc2ccc(F)cc2)c1)N(C)C` (stereo not drawn): the inhibition was -0.85%.
The result for `CC(=O)Nc1ccc(N2C(=O)C3C4CC(=O)C(c5ccccc54)C3C2=O)cc1` (stereo not drawn) reads 1.72%.
On to `Cc1ccc(OCc2cc(C(=O)N(C)CCc3ccccc3)no2)cc1C`, for which the inhibition was 2.48%.
`C=CCNC(=O)c1cc(-c2ccccc2O)on1`: the inhibition is -0.65%.
For the compound `Cc1ccc(S(=O)(=O)N2CCC(C(=O)N[C@@H](C)C(=O)NCc3ccccc3)CC2)cc1`, the inhibition is -4.86%.
For `CN=C1SC(C(=O)O)CC(=O)N1C` (stereo not drawn), the inhibition was -2.92%.
For the compound `O=C1CC(C(F)(F)C(F)(F)C(F)(F)C(F)(F)F)=Nc2ccccc2N1`, the inhibition was 0.46%.
Regarding `O=C(CSc1ncnc2c1nnn2Cc1ccc(F)cc1)NC1CCCC1`, the inhibition was 1.1%.
As for `CCOc1ccccc1N1CCN(C(=O)c2ccc3[nH]c(C)c(C)c3c2)CC1`, the inhibition is 14.2% (active).
Then `O=C(CN1C(=O)CCC1=O)Nc1ccc(S(=O)(=O)N2CCOCC2)cc1`, with -5.25%; and `Cc1ccc(Oc2ccc3c(c2)C(=O)N(c2cccc4cccnc24)C3=O)cc1`, with -5.81%.
The result for `Cc1ccsc1/C=C1\SC(N2CCOCC2)=NC1=O` reads -3.19%.
As for `COc1cc(OC)cc(-c2c(-c3ccc(F)cc3)c3cc(-c4ccc5cc[nH]c5c4)ccc3n2C)c1`, the inhibition was -1.29%.
As to `CC1(C)CC(=O)C/C(=N\NC(=O)c2cccs2)C1`, the inhibition is -2.89%.
For `O=C(NCCCN1CCCCC1)C1CCCN(c2ncnc3c2nc2n3CCCCC2)C1` (stereo not drawn), the inhibition is 4.5%.
Then `Cn1nccc1C(=O)N1CCCC(C(=O)c2ccc(Oc3ccccc3)cc2)C1` (stereo not drawn), with 6.29%.

For the origin of these results see PubChem BioAssay AID2174 (The Scripps Research Institute Molecular Screening Center, 2009).
